This is part of a sample that, as a whole, favours compounds with a hit. Of some 83,000 tested, about 20% had one in any assay.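 Testing used 96-well plates and a 48-hour single-concentration exposure. Example: -40 means 40% of the starting cells died.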 Unmarked numbers belong to inactive results. Active and inactive are the calls of the source. The calls were made as follows: active = growth percent below 10; inactive = the rest.
What was measured:
Assay in all cases: NCI-60 one-dose screen, 48 h (100 = growth as untreated, 0 = no growth, -100 = all killed)
Conditions in all cases: 10 µM unless noted
RPMI-8226 leukemia = test system: RPMI-8226 leukemia
OVCAR-8 ovarian = test system: OVCAR-8 ovarian
OVCAR-5 ovarian = test system: OVCAR-5 ovarian
OVCAR-4 ovarian = test system: OVCAR-4 ovarian
SK-OV-3 ovarian = test system: SK-OV-3 ovarian
IGROV1 ovarian = test system: IGROV1 ovarian
OVCAR-3 ovarian = test system: OVCAR-3 ovarian
HS 578T breast = test system: HS 578T breast
NCI/ADR-RES ovarian = test system: NCI/ADR-RES ovarian
T-47D breast = test system: T-47D breast

| Compound | growth (RPMI-8226 leukemia) | growth (OVCAR-8 ovarian) | growth (OVCAR-5 ovarian) | growth (OVCAR-4 ovarian) | growth (SK-OV-3 ovarian) | growth (IGROV1 ovarian) | growth (OVCAR-3 ovarian) | growth (HS 578T breast) | growth (NCI/ADR-RES ovarian) | growth (T-47D breast) |
| --- | --- | --- | --- | --- | --- | --- | --- | --- | --- | --- |
| Nc1n[nH]c2ccc([C@@H]3Nc4ccc5[nH]ncc5c4[C@H]4[C@H]5CCC(C5)[C@H]43)cc12 | 17.4% | 24.3% | 34.9% | 47.6% | 50.6% | 24.2% | -10.1% (active) | 5.8% (active) | 5.44% (active) | 73.6% |
| O=C(Nc1ccc(N2CCNCC2)cc1)c1[nH]ncc1Nc1cc(C2CC2)ncn1 | 55.4% | 81.2% | 99% | 62.3% | 10.3% | 33.4% | 43.7% | 41.1% | 102% | 57.1% |
| O=c1oc2ccc(Br)cc2c(=O)n1-c1ccc(Cl)cc1F | -25.5% (active) | 9.88% (active) | 23.5% | 15.1% | 1.82% (active) | 15.7% | 7.85% (active) | -5.24% (active) | 8.34% (active) | -1.08% (active) |
| NNC(=O)CNC(=O)Nc1n[nH]c(=S)s1 | 93% | 104% | 97.6% | 117% | 99.8% | 102% | 108% | 90.9% | 104% | 101% |
| O=S1(=O)N(Cc2ccccc2)[C@@H](Cc2ccccc2)C2O[C@H]2[C@H](Cc2ccccc2)N1Cc1ccccc1 (stereo not given in full) | 27.9% | 52.4% | 93.5% | 6.6% (active) | 47% | 60.6% | 62.8% | 98.9% | 40% | 32.5% |
| CC/C(=C(\CC)c1ccc(OCC[N+](C)(C)C)cc1)c1ccc(OC)cc1 | 31.1% | 53% | 102% | 68.5% | 86.9% | 68.8% | 51.3% | 72.3% | 107% | 59% |
| O=c1oc2ccc(I)cc2c(=O)n1-c1ccc(I)cc1F | -31.2% (active) | 9.03% (active) | 27.1% | 16.7% | 0.665% (active) | 15.9% | 7.88% (active) | -4.47% (active) | 9.94% (active) | -3.25% (active) |
| COc1ccc(/C=C/C(=O)c2c(C)nc3ccccc3c2/C=C/c2ccccc2)c(OC)c1 | 66.1% | 76.1% | 88.2% | 66.5% | 94.3% | 47.5% | 84.8% | 82.3% | 85.9% | 55% |
| Cc1c(C(=O)OCCO)cc(-c2ccc(Cl)cc2)n1-c1ccc(Cl)cc1Cl | 84.9% | 83.8% | 84.1% | 97.3% | 72.7% | 90.2% | 91.9% | 81.3% | 77.1% | 62% |
| Clc1ccc(Nc2nnc(-c3ccc4c(c3)OCO4)o2)cc1 | 91.1% | 94.2% | 104% | 102% | 102% | 101% | 114% | 109% | 98.6% | 82.5% |
